Test results: the OligoGym collection

Biological target: C11orf53
Assay: pooled miR-30 sensor sort-seq; sequence = guide strand
Settings: shRNA
Also: reference of the scale not given here.

| Sequence | sensor-assay potency score (higher = more potent) |
| --- | --- |
| TTCTGACACCGTAGTAACCTGA | -0.43 |
| TCAGATAAGAAAGATCTTCTGA | 0.556 |
| TTACTGTTGTGGAAGTCTGAGT | -0.608 |
| TAAATAGGAAGTGAGCTGGGTC | 0.00724 |
| TATTCTGAAAATCCAGTCCTGA | -0.0201 |
| TCGTCCACTAACAAAGAGCAGC | -0.909 |
| TTTACTGTTGTGGAAGTCTGAG | -0.231 |
| TTTGACACCGTCATGAAAGGGG | 0.41 |
| TTATTCTGAAAATCCAGTCCTG | 0.403 |
| TCTGACACCGTAGTAACCTGAC | 0.0785 |
| TGACACACCTAAAACAATCTTT | 0.469 |
| TAGGTCATTTGACACCGTCATG | -1.72 |

Biological target: C11orf54
Assay: as above
Settings: shRNA

| Sequence | sensor-assay potency score (higher = more potent) |
| --- | --- |
| TTATTCACTTCTTCATCAGAGT | -0.552 |
| TGGAGTAGTGTCATAATGGTAG | -0.457 |
| TTTCATTTCATAAAAATGCAAC | -0.462 |
| TTTCTCACTGTATTTCTCCAGT | -0.237 |
| ATAAGTAAGGCACACCTCCAAC | -1.21 |
| TTTTATTCAGATCATAAACTTT | -0.546 |
| TTCTTCATCAGAGTTCAAGGGG | 0.466 |
| TAAACTCAGAATTGAACCCGAG | 0.00773 |
| TCTGAAATGGACCTGCTCCTGC | -0.481 |
| TATTCCACTATATCTGGAGTAG | -0.318 |
| ATAAACTCAGAATTGAACCCGA | 0.903 |

Biological target: C12orf42
Assay: as above
Settings: shRNA

| Sequence | sensor-assay potency score (higher = more potent) |
| --- | --- |
| TAGGTCTTGTGTGTCTACTGAT | -0.227 |
| TTCATGTGATTAATGAATCTGG | 0.286 |
| TCGAGCTCTGTGTTACTCGGGC | -0.424 |
| TGATTAATGAATCTGGAGCAGG | -0.678 |
| TTAGGTCTTGTGTGTCTACTGA | 0.176 |
| TTTATTAACCTCTTGGAGGGGA | 0.548 |
| TCTTGTGTGTCTACTGATGTGT | 0.434 |
| TTCATAACAAGGGATGTGCTTT | -0.454 |
| TGTGCTTACAGAACACCTGGGG | 0.85 |
| TCTGCTTTGGATGTCGTCGGGG | -0.507 |

Biological target: C13orf33
Assay: as above
Settings: shRNA

| Sequence | sensor-assay potency score (higher = more potent) |
| --- | --- |
| TTAATAAAGAACAACATTGGTT | -0.331 |
| TTGATGTAGCTGCTGAGGCGGT | -0.889 |
| TTACACTGAACTTTCGGTCAGA | 0.151 |
| TTTATAATCACAGTAGTTGGTC | 0.0911 |
| TTGCTCAATATAGTTTCCCTGT | -0.333 |
